From PubChem BioAssay (NCATS)
“And” between values parts separate entries of the source, which are not always exact repeats. Equal entries are not always repeated. Records with an inconclusive call do not appear. Where a structure was tested more than once in an assay, its records may differ in their call. The source made the active and inactive calls. The call rests on the fitted dose curve; in most records, active means well fitted curve in the direction sought with a large enough effect; inconclusive means small, poorly fitted or top-dose-only effect, or another doubt; inactive means no such curve, though single readings can be large; an effect the other way counts as inactive or inconclusive.

What was measured:
HEK293 = test: Cytotoxic Profiling of Annotated Libraries Using Quantitative High-Throughput Screening (AID 1296008); settings: Five cell lines viability, CellTiter-Glo ATP luminescence, 48-72 h; max response: active compounds read low; further: nearly all actives have a fitted effect of over 60% in size
Method in brief: (§1)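 Cells exposed to compounds for 48 or 72 hr at 37 degrees Celsius. Viability read as ATP-coupled luminescence with CellTiter-Glo after 10 min at room temperature.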

HaCat [1] = test: as above; settings: Five cell lines viability, CellTiter-Glo ATP luminescence, 48-72 h; max response: active compounds read low
Method in brief: as §1

KB-3-1 = test: as above; settings: Five cell lines viability, CellTiter-Glo ATP luminescence, 48-72 h; max response: active compounds read low
Method in brief: as §1

NIH3T3 [2] = test: as above; settings: Five cell lines viability, CellTiter-Glo ATP luminescence, 48-72 h; max response: active compounds read low
Method in brief: as §1

HACAT [3] = test: qHTS assay to identify novel small-molecules to repurpose for Merkel cell carcinoma treatment (AID 1296009); settings: MCC and control cell lines, CellTiter-Glo viability, 72 h; at 44.8 µM (top of the series) unless noted; further: nearly all actives have a fitted effect of over 60% in size
Method in brief: (§2)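 Cells were incubated with compound for 72 hr at 37 degree celsius before CellTiter-Glo addition. Luminescence was normalized with no-cell wells as full cytotoxicity and DMSO as baseline.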

MCC-13 = test: as above; settings: MCC and control cell lines, CellTiter-Glo viability, 72 h; series mostly up to 46 µM
Method in brief: as §2

MCC-26 = test: as above; settings: MCC and control cell lines, CellTiter-Glo viability, 72 h; series mostly up to 46 µM
Method in brief: as §2

MKL-1 = test: as above; settings: MCC and control cell lines, CellTiter-Glo viability, 72 h; series mostly up to 46 µM
Method in brief: as §2

MKL-2 = test: as above; settings: MCC and control cell lines, CellTiter-Glo viability, 72 h; series mostly up to 46 µM
Method in brief: as §2

NIH3T3 [4] = test: as above; settings: MCC and control cell lines, CellTiter-Glo viability, 72 h; at 44.8 µM (top of the series) unless noted
Method in brief: as §2

UISO = test: as above; settings: MCC and control cell lines, CellTiter-Glo viability, 72 h; series mostly up to 46 µM
Method in brief: as §2

WaGa = test: as above; settings: MCC and control cell lines, CellTiter-Glo viability, 72 h; series mostly up to 46 µM
Method in brief: as §2

C33A = test: Primary qHTS to identify gynecologic anti-cancer compounds using libraries of approved drugs and bioactive compounds (AID 1345084); settings: Gynecologic cancer cell panel viability, ATPlite luminescence, 48 h; series mostly up to 57.5 µM; further: nearly all actives have a fitted effect of over 55% in size
Method in brief: (§3)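 In this quantitative HTS, cell killing is estimated from loss of ATP-dependent luciferase light. Cells see five compound concentrations over a 48 h exposure.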

CAOV3 = test: as above; settings: Gynecologic cancer cell panel viability, ATPlite luminescence, 48 h; series mostly up to 57.5 µM
Method in brief: as §3

CASKI = test: as above; settings: Gynecologic cancer cell panel viability, ATPlite luminescence, 48 h; series mostly up to 57.5 µM
Method in brief: as §3

Es-2 = test: as above; settings: Gynecologic cancer cell panel viability, ATPlite luminescence, 48 h; series mostly up to 57.5 µM
Method in brief: as §3

HeLa = test: as above; settings: Gynecologic cancer cell panel viability, ATPlite luminescence, 48 h; series mostly up to 57.5 µM
Method in brief: as §3

Hek293T [5] = test: as above; settings: Gynecologic cancer cell panel viability, ATPlite luminescence, 48 h, control line for the selectivity index; series mostly up to 57.5 µM
Method in brief: as §3

JEG-3 = test: as above; settings: Gynecologic cancer cell panel viability, ATPlite luminescence, 48 h; series mostly up to 57.5 µM
Method in brief: as §3

HEK293T [6] = test: qHTS assay to identify novel small-molecules to repurpose for Merkel cell carcinoma treatment (AID 1296009); settings: MCC and control cell lines, CellTiter-Glo viability, 72 h; at 44.8 µM (top of the series); further: nearly all actives have a fitted effect of over 60% in size
Method in brief: as §2
On the % scale 0 is the no-effect control and ±100 the full control effect; potency means the concentration at half of the fitted maximal effect.

Clc1cccc(Cl)c1NC1=NCCN1
inactive: max response (HEK293) -3.7% and -4.57% | outcome (HaCat [1]) | outcome (KB-3-1) | outcome (NIH3T3 [2]) | outcome (HACAT [3]) | Potency (MCC-13) | Potency (MCC-26) | Potency (MKL-1) | Potency (MKL-2) | outcome (NIH3T3 [4]) | Potency (UISO) | Potency (WaGa) | Potency (C33A) | Potency (CAOV3) | Potency (CASKI) | Potency (Es-2) | Potency (HeLa) | Potency (Hek293T [5]) | Potency (JEG-3)

COc1cccc2cc(-c3nc(C4CCC(C(=O)O)CC4)n4ncnc(N)c34)[nH]c12 (stereo not given)
active: Potency (HEK293) 5.9 µM and 3.66 µM | Potency (KB-3-1) 2.35 µM | Potency (NIH3T3 [2]) 7.31 µM | Potency (C33A) 7.94 µM | Potency (Es-2) 7.08 µM
inactive: max response (HaCat [1]) -14.5% | max response (NIH3T3 [2]) -35.2% | Potency (MCC-13) | Potency (MCC-26) | Potency (MKL-1) | Potency (MKL-2) | Potency (HeLa) | Potency (JEG-3)

CC(c1cc2ccccc2s1)N(O)C(N)=O (stereo not given)
inactive: outcome (HEK293) | max response (HaCat [1]) -0.226% and -8.25% | max response (KB-3-1) 0.162% and -9.2% | max response (NIH3T3 [2]) 3.52% | outcome (NIH3T3 [2]) | outcome (HEK293T [6]) | Potency (MCC-13) | Potency (MCC-26) | Potency (MKL-1) | Potency (MKL-2) | outcome (NIH3T3 [4]) | Potency (UISO) | Potency (WaGa) | Potency (C33A) | Potency (CAOV3) | Potency (CASKI) | Potency (Es-2) | Potency (Hek293T [5]) | Potency (JEG-3)

Cc1[nH]c(=O)c(C#N)cc1-c1ccc2nccn2c1
inactive: max response (HEK293) 3.47% | max response (HaCat [1]) -13.2% and -27.6% | max response (KB-3-1) -3.5% and -14.6% | max response (NIH3T3 [2]) -20.6% | outcome (NIH3T3 [2]) | Potency (MCC-13) | Potency (MCC-26) | Potency (MKL-1) | Potency (MKL-2) | outcome (NIH3T3 [4]) | Potency (UISO) | Potency (WaGa) | Potency (C33A) | Potency (CAOV3) | Potency (CASKI) | Potency (Es-2) | Potency (HeLa) | Potency (Hek293T [5]) | Potency (JEG-3)

CNC(=O)c1ccc(N2C(=S)N(c3ccc(C#N)c(C(F)(F)F)c3)C(=O)C2(C)C)cc1F
inactive: max response (HEK293) -4.81% | outcome (HaCat [1]) | max response (KB-3-1) 8.38% | max response (NIH3T3 [2]) -6.26% | outcome (HACAT [3]) | Potency (MCC-13) | Potency (MCC-26) | Potency (MKL-1) | Potency (MKL-2) | Potency (UISO) | Potency (WaGa)

CCCc1nn(C)c2c(=O)[nH]c(-c3cc(S(=O)(=O)N4CCN(C)CC4)ccc3OCC)nc12
inactive: max response (HaCat [1]) -6.49% and -10.8% | max response (KB-3-1) 4.32% | outcome (KB-3-1) | max response (NIH3T3 [2]) -19.3% and 3.51% | Potency (MCC-13) | Potency (MCC-26) | Potency (MKL-1) | Potency (MKL-2) | Potency (UISO) | Potency (WaGa) | Potency (C33A) | Potency (CAOV3) | Potency (CASKI) | Potency (Es-2) | Potency (HeLa) | Potency (Hek293T [5]) | Potency (JEG-3)
active: Potency (HEK293) 18.7 µM

NC(=O)c1ccc(I)c([N+](=O)[O-])c1
inactive: outcome (HEK293) | outcome (HaCat [1]) | max response (KB-3-1) 7.82% | max response (NIH3T3 [2]) -1.58% | outcome (HACAT [3]) | outcome (HEK293T [6]) | Potency (MCC-13) | Potency (MCC-26) | Potency (MKL-1) | Potency (MKL-2) | Potency (UISO) | Potency (WaGa)

O=C(Nc1nc2ccccc2n1CCN1CCOCC1)c1cccc([N+](=O)[O-])c1
inactive: outcome (HEK293) | outcome (HaCat [1]) | max response (KB-3-1) 4.26% | outcome (NIH3T3 [2]) | outcome (HACAT [3]) | outcome (HEK293T [6]) | Potency (MCC-13) | outcome (NIH3T3 [4]) | Potency (UISO)

COc1cc2c(cc1OC)CN(CCc1ccc(NC(=O)c3cccc4c(=O)c5cccc(OC)c5[nH]c34)cc1)CC2
inactive: outcome (HaCat [1]) | max response (KB-3-1) 4.69% and -0.508% | max response (NIH3T3 [2]) 3.98% | outcome (NIH3T3 [2]) | outcome (HACAT [3]) | Potency (MCC-13) | Potency (MCC-26) | Potency (MKL-1) | outcome (NIH3T3 [4]) | Potency (C33A) | Potency (CAOV3) | Potency (CASKI) | Potency (Es-2) | Potency (HeLa) | Potency (Hek293T [5]) | Potency (JEG-3)
active: Potency (HEK293) 11.8 µM and 7.31 µM | Potency (MKL-2) 16.6 µM

COc1ccc(-c2c(-c3ccc(O)cc3O)n[nH]c2C)cc1
active: Potency (HEK293) 27 µM
inactive: outcome (HaCat [1]) inactive; activator | max response (KB-3-1) -14.6% | max response (NIH3T3 [2]) -24.1% | outcome (HACAT [3]) inactive; activator [at 92 µM] | Potency (MCC-13) | Potency (MCC-26) | Potency (MKL-1) | Potency (MKL-2) | Potency (UISO) | Potency (WaGa)

CCOc1cc(C(=O)Nc2ccc(Cl)c(-c3nc4ccccc4[nH]3)c2)cc(OCC)c1OCC
inactive: max response (HaCat [1]) 1.32% and 3.52% | max response (KB-3-1) -16% and -9.64% | max response (NIH3T3 [2]) -3.49% | outcome (NIH3T3 [2]) | Potency (MCC-13) | Potency (MCC-26) | Potency (MKL-1) | outcome (NIH3T3 [4]) | Potency (WaGa) | Potency (CAOV3) | Potency (CASKI) | Potency (Es-2) | Potency (HeLa) | Potency (Hek293T [5]) | Potency (JEG-3)
active: Potency (HEK293) 16.6 µM
